Composite z-score and z-score data for five molecules are collected here from PubChem BioAssay.

Test [1] relates to Plasmodium falciparum Sir2 (PF13_0152, Sir2A). The experiment in a line: Plasmodium falciparum Sir2A binding compounds – biochemical, small-molecule microarray, 635 nm fluorescence, primary screen (AID 1098).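 Note: score merges spot fluorescence intensity with its signal-to-noise ratio.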 The settings on record: fluorescence 635 nm, higher = more signal.
The nature of test [2]: probe aDKK1 binding to arrayed compounds – biochemical, biotinylated probe, 635/667 nm fluorescence, primary screen (AID 1099).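 Note: score merges 667nm spot fluorescence with signal to noise across triplicate slides.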 Conditions: small-molecule microarray, higher = more signal.
Test [3] can be described thus: probe aCHRDL2 binding to arrayed compounds – biochemical, biotinylated probe, 635/667 nm fluorescence, primary screen (AID 1100). Conditions: small-molecule microarray, higher = more signal.
Test [4] can be described thus: change in splice reporter luminescence, either direction, cell-based, HEK293, spliceosome inhibition project, primary screen (AID 1101).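 Note: HEK293 cells carrying a splicing-competent luciferase reporter gene; test concentration not given here.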 The settings on record: HEK293 splicing luciferase reporter, 24 h, higher = more signal, called active from +8 up or from −8 down.
The target of test [5] is Fibroblast growth factor 10 (Homo sapiens) (UniProt O15520). Kind of test: compounds binding fibroblast growth factor 10 – biochemical, small-molecule microarray, 635 nm fluorescence, primary screen (AID 1102). The settings on record: FGF10 binding, fluorescence 635 nm, higher = more signal.
Sequence of Fibroblast growth factor 10 (Homo sapiens) (O15520 whole entry, looked up): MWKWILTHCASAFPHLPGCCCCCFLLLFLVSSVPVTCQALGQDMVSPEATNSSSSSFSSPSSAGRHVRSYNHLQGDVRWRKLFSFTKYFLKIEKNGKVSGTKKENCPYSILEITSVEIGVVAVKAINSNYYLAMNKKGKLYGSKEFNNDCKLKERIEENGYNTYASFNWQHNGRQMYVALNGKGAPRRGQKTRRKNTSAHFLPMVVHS
In test [6] the test system is glycogen synthase kinase-3 (GSK3A per assay name; protocol says GSK3B). Kind of test: compounds binding glycogen synthase kinase-3 – biochemical, small-molecule microarray, 635 nm fluorescence, GSK3A, primary screen (AID 1103). Note: the record names both GSK3A and GSK3B. The settings on record: fluorescence 635 nm, higher = more signal.
Test [7] concerns the target Epidermal growth factor receptor (Homo sapiens) (UniProt P00533). The experiment in a line: compounds binding epidermal growth factor receptor – biochemical, small-molecule microarray, 635 nm fluorescence, primary screen (AID 1104).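 Note: score merges 667 nm emission intensity with spot signal to noise over triplicate slides.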 The settings on record: EGFR binding, higher = more signal.
Test [8] deals with Follistatin-related protein 3 (Homo sapiens) (UniProt O95633). The experiment in a line: compounds binding follistatin-related protein 3 – biochemical, small-molecule microarray, 635 nm fluorescence, primary screen (AID 1105).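 Note: score merges emission near 667 nm and signal to noise per printed spot across three slides.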 The settings on record: FSTL3 binding, higher = more signal.
Sequence of Follistatin-related protein 3 (Homo sapiens) (O95633 whole entry, looked up): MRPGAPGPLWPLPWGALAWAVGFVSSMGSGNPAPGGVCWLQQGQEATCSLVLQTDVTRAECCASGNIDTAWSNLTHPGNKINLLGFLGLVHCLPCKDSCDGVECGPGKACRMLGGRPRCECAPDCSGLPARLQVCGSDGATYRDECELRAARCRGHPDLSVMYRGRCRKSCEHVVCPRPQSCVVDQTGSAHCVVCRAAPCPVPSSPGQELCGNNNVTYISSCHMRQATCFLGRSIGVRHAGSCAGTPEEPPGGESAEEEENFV
For test [9], the target named is Dickkopf-related protein 1 (Homo sapiens) (UniProt O94907). The experiment in a line: small molecules binding DKK1 protein – biochemical, small-molecule microarray, 635 nm fluorescence scan, primary screen (AID 1106).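 Note: score merges emission near 667 nm with signal to noise over three replicate slides.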 Conditions: higher = more signal.
Sequence of Dickkopf-related protein 1 (Homo sapiens) (O94907 whole entry, looked up): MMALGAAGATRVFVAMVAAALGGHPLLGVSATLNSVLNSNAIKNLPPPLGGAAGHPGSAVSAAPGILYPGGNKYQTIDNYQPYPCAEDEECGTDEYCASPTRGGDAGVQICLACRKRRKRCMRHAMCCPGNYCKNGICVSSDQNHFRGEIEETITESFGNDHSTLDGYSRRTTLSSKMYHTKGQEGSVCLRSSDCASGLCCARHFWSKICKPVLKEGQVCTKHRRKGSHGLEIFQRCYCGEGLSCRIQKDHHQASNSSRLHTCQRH
The subject of test [10] is Inhibin beta A chain (activin A). Kind of test: small molecules binding activin A – biochemical, small-molecule microarray, 635 nm fluorescence scan, primary screen (AID 1107).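 Note: mouse activin A protein probed at 4.33 µg/mL on printed slides; score merges bound-protein fluorescence near 667 nm with spot signal-to-noise.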 The settings on record: INHBA, higher = more signal.
For test [11], the system named is Human papillomavirus type 1a protein E7 (residues 44-93). Kind of test: small molecules binding HPV E7 44-93 – biochemical, small-molecule microarray, residues 44-93, 635 nm fluorescence, primary screen (AID 1108).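 Note: E7 fragment applied at 1 µg/mL in TBST for 1 h at 4 C; score combines spot fluorescence with its signal to noise ratio.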 The settings on record: fluorescence 635 nm, higher = more signal.
The nature of test [12]: hepatitis C replication reporter changes, two-sided – Huh7 cells, luciferase reporter, HCV replication inhibitor project, primary screen (AID 1109).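 Note: huh7 hepatoma cells harbouring a luciferase neomycin HCV replicon reporter; luciferase luminescence as measure of HCV replicon replication; test concentration not given here.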 Conditions: Huh7 HCV replicon luciferase reporter, 48 h; higher = more signal.
Test [13] deals with Left-right determination factor 2 (Homo sapiens) (UniProt O00292). Kind of test: small molecules binding LEFTY2 protein – biochemical, small-molecule microarray, 635 nm fluorescence scan, primary screen (AID 1110). The settings on record: higher = more signal.
Sequence of Left-right determination factor 2 (Homo sapiens) (O00292 whole entry, looked up): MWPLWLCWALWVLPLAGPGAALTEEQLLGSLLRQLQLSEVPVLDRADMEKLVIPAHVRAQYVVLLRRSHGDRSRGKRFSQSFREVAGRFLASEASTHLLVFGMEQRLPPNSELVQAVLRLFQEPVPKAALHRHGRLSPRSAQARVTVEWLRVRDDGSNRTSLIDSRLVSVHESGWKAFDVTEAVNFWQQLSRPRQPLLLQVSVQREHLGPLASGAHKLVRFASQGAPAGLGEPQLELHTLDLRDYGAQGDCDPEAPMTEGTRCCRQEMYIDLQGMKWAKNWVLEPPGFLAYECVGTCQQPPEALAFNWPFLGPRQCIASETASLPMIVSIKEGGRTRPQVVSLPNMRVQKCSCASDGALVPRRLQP
The target of test [14] is Calmodulin-1 (Homo sapiens) (UniProt P0DP23). Kind of test: small molecules binding calmodulin-1 with EGTA – biochemical, small-molecule microarray, Cy5-labelled CALM1, profiling panel (AID 1111).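 Note: labelled calmodulin applied in Tris saline Tween buffer holding calcium plus EGTA and DTT.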 Conditions: Cy5-CALM1 binding fluorescence, higher = more signal.
For test [15] the target is unchanged. The experiment in a line: small molecules binding Ca-loaded calmodulin-1 – biochemical, small-molecule microarray, Cy5-labelled CALM1, plus calcium, artefact control for SMM control-protein annotation, profiling panel (AID 1112).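 Note: score merges spot fluorescence with signal to noise from triplicate slides.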 The settings on record: Cy5-CALM1 binding fluorescence, higher = more signal.
The nature of test [16]: probe aWnt5a binding to arrayed compounds – biochemical, biotinylated probe, 635/667 nm fluorescence, primary screen (AID 1113).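 Note: score merges 667 nm fluorescence intensity with signal-to-noise per printed feature.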 The settings on record: small-molecule microarray, higher = more signal.
A short description of test [17]: probe aShh binding to arrayed compounds – biochemical, biotinylated probe, 635/667 nm fluorescence, primary screen (AID 1114).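 Note: probe is biotin-labelled aShh protein from a stem cell growth factor screen; measures binding of labelled protein to compounds printed on the slide; score merges feature fluorescence at 667 nm with signal-to-noise.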 Conditions: small-molecule microarray, higher = more signal.
A short description of test [18]: probe aNog binding to arrayed compounds – biochemical, biotinylated probe, 635/667 nm fluorescence, primary screen (AID 1115).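 Note: probe is biotinylated aNog protein used at 0.15 µg/mL for 1 h at 4 C; z-score combines 667 nm fluorescence of each spot with its signal to noise.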 The settings on record: small-molecule microarray, higher = more signal.
Test [19] concerns the target Torsin-1A-interacting protein 1 (Homo sapiens) (UniProt Q5JTV8). The experiment in a line: compound microarray binding of lysate hLAP1 – cell lysate, small-molecule microarray, COS7 lysate, 635/667 nm fluorescence, primary screen (AID 1116). Conditions: 635 nm fluorescence, higher = more signal.
The target in test [20] is Alpha-bungarotoxin (Bungarus multicinctus) (UniProt P60615). The experiment in a line: compounds binding labelled alpha-BTX control protein – biochemical, small-molecule microarray, Alexa647 label, 635/667 nm fluorescence, artefact control for SMM control protein annotation, profiling panel (AID 1117). Conditions: alpha-BTX-A647 binding fluorescence, higher = more signal.
Sequence of Alpha-bungarotoxin (Bungarus multicinctus) (P60615 whole entry, looked up): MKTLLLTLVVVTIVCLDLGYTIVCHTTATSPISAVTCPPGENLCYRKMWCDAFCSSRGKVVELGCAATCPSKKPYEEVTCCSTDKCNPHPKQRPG

Active and inactive are the calls of the source.

Sequence of Epidermal growth factor receptor (Homo sapiens) (P00533 whole entry, looked up): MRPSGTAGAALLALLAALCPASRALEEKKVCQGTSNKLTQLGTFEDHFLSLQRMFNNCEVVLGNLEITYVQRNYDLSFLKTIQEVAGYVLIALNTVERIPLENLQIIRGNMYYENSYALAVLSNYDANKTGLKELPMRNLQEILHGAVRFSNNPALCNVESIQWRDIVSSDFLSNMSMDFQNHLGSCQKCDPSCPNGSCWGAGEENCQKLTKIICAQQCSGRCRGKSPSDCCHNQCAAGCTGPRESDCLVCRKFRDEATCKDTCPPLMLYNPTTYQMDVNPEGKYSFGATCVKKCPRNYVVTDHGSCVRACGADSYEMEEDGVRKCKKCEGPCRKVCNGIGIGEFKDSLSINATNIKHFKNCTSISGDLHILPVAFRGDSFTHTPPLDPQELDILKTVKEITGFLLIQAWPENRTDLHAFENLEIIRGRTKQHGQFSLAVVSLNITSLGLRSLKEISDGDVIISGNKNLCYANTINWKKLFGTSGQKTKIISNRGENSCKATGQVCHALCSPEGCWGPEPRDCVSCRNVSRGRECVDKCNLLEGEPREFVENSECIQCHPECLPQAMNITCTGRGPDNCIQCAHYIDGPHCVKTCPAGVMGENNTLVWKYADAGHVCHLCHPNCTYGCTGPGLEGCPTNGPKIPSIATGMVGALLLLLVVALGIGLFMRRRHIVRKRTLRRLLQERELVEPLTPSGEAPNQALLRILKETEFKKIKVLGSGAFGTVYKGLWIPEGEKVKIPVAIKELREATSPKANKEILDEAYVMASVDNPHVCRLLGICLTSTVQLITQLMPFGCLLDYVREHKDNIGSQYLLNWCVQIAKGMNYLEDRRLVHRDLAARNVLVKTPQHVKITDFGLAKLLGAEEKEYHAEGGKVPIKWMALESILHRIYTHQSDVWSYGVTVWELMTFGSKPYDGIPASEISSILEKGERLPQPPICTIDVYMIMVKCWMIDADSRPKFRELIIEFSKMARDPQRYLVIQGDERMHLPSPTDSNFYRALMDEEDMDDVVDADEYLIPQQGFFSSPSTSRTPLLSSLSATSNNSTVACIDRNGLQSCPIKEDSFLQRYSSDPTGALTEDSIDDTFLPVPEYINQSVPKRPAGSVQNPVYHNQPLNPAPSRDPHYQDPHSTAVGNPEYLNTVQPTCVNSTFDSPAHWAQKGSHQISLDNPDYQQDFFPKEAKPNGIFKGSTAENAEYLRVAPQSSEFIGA
Sequence of Torsin-1A-interacting protein 1 (Homo sapiens) (Q5JTV8 whole entry, looked up): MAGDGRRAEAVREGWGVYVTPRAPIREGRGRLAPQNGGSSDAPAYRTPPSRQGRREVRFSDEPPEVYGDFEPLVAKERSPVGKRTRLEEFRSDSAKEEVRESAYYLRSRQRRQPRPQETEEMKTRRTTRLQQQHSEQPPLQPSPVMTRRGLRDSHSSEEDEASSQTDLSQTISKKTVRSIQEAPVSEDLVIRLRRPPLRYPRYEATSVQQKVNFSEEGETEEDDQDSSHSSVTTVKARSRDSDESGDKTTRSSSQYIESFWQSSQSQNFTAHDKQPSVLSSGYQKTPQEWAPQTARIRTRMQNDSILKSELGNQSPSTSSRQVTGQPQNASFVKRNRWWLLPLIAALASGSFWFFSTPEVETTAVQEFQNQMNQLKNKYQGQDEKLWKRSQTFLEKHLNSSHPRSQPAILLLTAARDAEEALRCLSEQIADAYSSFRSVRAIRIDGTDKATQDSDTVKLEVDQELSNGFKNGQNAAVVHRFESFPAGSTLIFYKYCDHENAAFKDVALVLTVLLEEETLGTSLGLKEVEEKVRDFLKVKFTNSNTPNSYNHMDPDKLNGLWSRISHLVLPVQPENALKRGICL

`C[N+](C)(C)CCCCCCNC(=O)[C@@H]1C[C@@H]2C(=O)N[C@@H](Cc3ccccc3)C(=O)N2[C@@H]1c1cccc(OCCO)c1`: the composite z-score in [1] is 1.63; in [2], -0.147; in test [3], 0.376; in [5], 0.72; in test [6], 0.216; in test [7], -0.0586. Moreover, the composite z-score in [8] was 1.32; in [9] it was 1.02; in [10] it was 0.615; in test [11], 0.44; in test [13], 0.542; in [14] it was -0.637. For the same molecule, the composite z-score in test [15] is -0.792; in test [16], -0.107; in test [17], -0.0813; in test [18], -0.364; in [19] it was 1.22; in [20], 1.24. Also, the z-score was -0.189 (inactive) in test [4] and 0.137 in test [12].

Consider `CCCCN1CC=CC23O[C@@H]4C=CCCOC(=O)C4[C@H]2C(=O)N(CCCCCCO)[C@@H]3C1=O` (stereo not given in full), for which the composite z-score in test [1] is 1.45; in test [2] it was -0.466; in test [3] it was -0.112; in [5] it was -1.22; in test [6], -0.163; in test [7] it was -0.677. Besides, the composite z-score was -0.187 in [8]; -1.21 in [9]; -0.39 in test [10]; 0.748 in [11]; -1.11 in [13]; -0.235 in [14]. Further, the composite z-score was -0.0631 in test [15]; -0.274 in test [16]; -0.117 in [17]; -0.413 in [18]; 0.999 in test [19]; -0.324 in [20]. The z-score in test [4] was 0.705 (inactive); in test [12], -0.485.

As to `CN(C)C(=O)[C@]1(Cc2ccccc2N=[N+]=[N-])N=C(c2ccc(OCCCO)cc2)O[C@@H]1c1ccccc1N=[N+]=[N-]`, the composite z-score in [1] was 1.11; in test [2], 1.72; in test [3] it was 1.01; in [5], 0.885; in test [6] it was -0.0929; in test [7] it was 0.405. Further, the composite z-score in test [8] is 1.3; in [9] it was 0.172; in [10], 1.14; in [11] it was 1.38; in [13], 0.116; in test [14], 1.7. For the same molecule, the composite z-score in test [15] is 0.497; in test [16], -0.0179; in [17], 0.0796; in test [18], 1.39; in test [19], 2.54; in test [20], 1.22. The z-score was -0.727 (inactive) in test [4] and -2.69 in test [12].

Consider `Cc1ccc(N2C(=O)c3ccccc3[C@@H](C(=O)NC3CC3)[C@@H]2c2ccc(CO)cc2)nc1`, for which the composite z-score in test [1] is 1.24; in test [2], -0.201; in [3] it was 0.908; in test [5], -1.5; in test [6] it was -0.968; in [7], -1.58. Further, the composite z-score in test [8] is -1.38; in test [9], -2.23; in test [10], -0.314; in [11], -1.51; in test [13] it was -3.3; in test [14], -1.35. In addition, the composite z-score was -1.25 in [15]; -0.268 in [16]; -0.0866 in [17]; -0.126 in test [18]; -0.13 in test [19]; -1.36 in [20]. For the same molecule, the z-score in test [4] is 0.942 (inactive); in [12] it was -0.312.

In the case of `CCC[C@@H]1C[C@@]1(CCC)[C@@H](NC(=O)c1ccccc1)c1cccc(Cl)c1`, the composite z-score in [1] is -0.12; in test [2], 2; in test [3], 0.958; in test [5], 0.905; in [6] it was 1.09; in test [7], 0.446. Further, the composite z-score in test [8] was 0.644; in [9] it was -0.202; in test [10] it was 1.08; in test [11] it was 1.37; in [13], -0.278; in [14] it was 1.97. For the same molecule, the composite z-score in test [15] turned out to be 1.43; in test [16] it was 1.09; in test [17] it was 1.35; in test [18], 0.311; in [19], 1.04; in test [20] it was 1.74. For the same molecule, the results for the z-score in [4] and in test [12] were 0.444 (inactive) and -0.75, respectively.
